Screening results deposited in PubChem by several laboratories.
aDG glyco act: alpha-DG glycosylation activation; Pro5-aDG cells, alpha-DG glycosylation AlphaScreen (IIH6); 0% Pro5, 100% B10-LARGE cell signal; activation, % at 10 µM; actives 0.22% (n = 360,000); AID 624168;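 active means activation of at least 8% versus controls, or a plate z-score of at least 8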;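 further: Pro5 are CHO cells carrying HIG-tagged alpha-DG that lacks glycosylation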
APOBEC3A inh: inhibitors of human APOBEC3A DNA deaminase; P31941; recombinant A3A, FAM/TAMRA ssDNA deamination fluorescence; inhibition, % at 20 µM; actives 0.41% (n = 330,000);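 active means at least 40% inhibition at 20 µM here, with at most 30% in a related deaminase screen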;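 further: plate controls were A3A with DMSO for no effect and wells lacking A3A enzyme for full effect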
Target sequence (P31941 whole entry, looked up): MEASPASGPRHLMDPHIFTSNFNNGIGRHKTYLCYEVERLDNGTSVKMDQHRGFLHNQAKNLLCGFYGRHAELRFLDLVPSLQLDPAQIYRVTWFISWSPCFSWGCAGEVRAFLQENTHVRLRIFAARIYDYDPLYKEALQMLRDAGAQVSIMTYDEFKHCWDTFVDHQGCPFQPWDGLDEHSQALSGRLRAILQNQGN
ALR inh: inhibitors of human sulfhydryl oxidase ALR. P55789. purified ALR, DTT oxidation, H2O2 HRP-luminol luminescence. inhibition, % (concentration not given with the values). actives 3.8% (n = 290,000);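 active means mean replicate inhibition above about 79%, with every replicate also reaching it, limit read from the data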
rCAG RNA binder: molecules binding r(CAG) RNA repeats; r(CAG) RNA repeat, TO-PRO-1 dye displacement fluorescence; AID 651821; actives 1.3% (n = 370,000); inhibition, % at 3 µM;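 active means inhibition above the plate cutoff, the mean of all test compounds on that plate plus 3 SD, cut at about 35% in these data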;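 further: 0% = DMSO alone and 100% = 100 µM mitoxantrone as full dye displacement; higher means more dye released from RNA so lower well fluorescence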
A3G deaminase: APOBEC3G (human) deaminase inhibition; Q9HC16; recombinant A3G, ssDNA deamination FAM/TAMRA fluorescence; inhibition, % at 20 µM; actives 0.28% (n = 330,000); AID 493012;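 active means inhibition of at least 40% at 20 µM, with no more than 30% in the related APOBEC3A deaminase screen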;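 further: plate controls were DMSO wells with A3G for no effect and wells lacking A3G enzyme for full effect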
PHOSPHO1 block: inhibitors of human PHOSPHO1 phosphatase; actives 1.1% (n = 290,000); Q8TCT1; inhibition, % at 13.3 µM; recombinant PHOSPHO1, absorbance phosphatase assay; in the data active means inhibition above about 60%
Target sequence (Q8TCT1 whole entry, looked up): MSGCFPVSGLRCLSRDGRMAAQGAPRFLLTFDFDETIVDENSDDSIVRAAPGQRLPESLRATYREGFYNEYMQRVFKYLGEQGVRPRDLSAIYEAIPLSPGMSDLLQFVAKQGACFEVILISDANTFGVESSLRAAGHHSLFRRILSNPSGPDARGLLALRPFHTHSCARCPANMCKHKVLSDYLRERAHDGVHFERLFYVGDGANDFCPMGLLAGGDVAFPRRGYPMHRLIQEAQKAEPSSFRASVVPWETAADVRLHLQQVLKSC
The depositor's hits bear a star; / = not tested or not shown. A selection: hits, their analogues and other compounds. The true share with any hit is near 5.4%.

SMILES	aDG glyco act	APOBEC3A inh	ALR inh	rCAG RNA binder	A3G deaminase	PHOSPHO1 block
COc1ccc(CC(=O)N2CCN=C2SCc2cccc([N+](=O)[O-])c2)cc1	-0.2	3.1	99.3*	0.4	-14.4	26.7
N#Cc1ccc(S(=O)(=O)N2CCCc3nc(-c4ccc(F)cc4)ccc32)cc1	/	/	/	2.6	/	/
CCCCNC(=O)C[C@H]1C[C@@]2(C(=O)OC)C(=C[C@H](C(C)C)O[C@@H]2C2CC2)N(Cc2ccccc2)C1=O	/	/	/	-2.4	/	/
O=C(O)CCC1c2cc3c4cc2OC2Oc5cc6c(cc51)C(CCC(=O)O)c1cc5c7cc1OC(O6)c1cc6cc(c1)Oc1cc(cc(C(=O)O)c1)Oc1cc8cc(c1)C(Oc1cc(c(cc1C5CCC(=O)O)C3CCC(=O)O)OC(O4)c1cc(cc(c1)Oc1cc(cc(C(=O)O)c1)O8)Oc1cc(cc(C(=O)O)c1)Oc1cc(cc2c1)Oc1cc(cc(C(=O)O)c1)O6)O7 (configuration not stated)	/	97.5	98.4*	/	82.0	/
Nc1nc2c(ncn2[C@@H]2O[C@H](CNCc3ccc4ncccc4c3)[C@@H](O)[C@H]2O)c(=O)[nH]1	-0.2	/	/	3.7	/	/
O=C(CCCn1cncn1)N1CCCC(Nc2ccc(F)cc2)C1 (configuration not stated)	-0.1	-2.6	98.2*	-1.9	-5.1	32.2
C[C@H]1/C=C/CC(=O)N[C@@H](c2ccccc2)[C@@H](C)/C=C/CC(=O)N[C@H]1c1ccccc1	/	/	/	5.4	/	/
CC(=O)C1=C(C)Nc2cc(C(F)(F)F)ccc2S1	-0.3	-4.8	/	7.9	-9.1	96.2*
O=C1C2C3C=CC(C3)C2C(=O)N1c1ccc2ccccc2c1 (configuration not stated)	0.0	1.3	-7.5	-3.6	-2.2	57.6
COCC1CCCN(Cc2nc(Cc3ccccc3)no2)C1 (configuration not stated)	-0.2	-2.3	-7.2	-7.0	-5.3	49.8
CCOC(=O)[C@]12CCCC3=C1N(CCC3)C(=O)[C@@H](CC(=O)NCCCOC)C2	/	/	/	0.3	/	/
COC(=O)[C@]12C[C@H](CC(=O)NCc3cccs3)C(=O)N(CCc3ccc(OC)c(OC)c3)C1=C[C@H](C1CCCC1)O[C@@H]2C	/	/	/	3.4	/	/
CCOC(=O)c1c(CN2CCN(C)CC2)n(-c2ccccc2)c2cc(Br)c(O)cc12	1.5	-1.1	78.7*	-7.2	-3.4	32.7
CC(=O)OCC1(C)CN(c2ccccc2)NC1=O (configuration not stated)	0.1	1.7	99.3*	-0.3	4.7	-25.8
O=C(CSc1ncnc2ccccc12)Nc1cccc(S(=O)(=O)N2CCOCC2)c1	0.5	1.2	97.8*	3.9	-4.8	24.1
Fc1ccc(C(c2nnnn2C2CCCC2)N2CCc3ccccc32)cc1 (configuration not stated)	0.8	-2.2	91.5*	-3.3	-8.6	4.4
CCCS(=O)(=O)NC(=O)C1(C)CCCN(C(=O)c2cc(-c3cccs3)oc2C)C1 (configuration not stated)	-0.4	/	/	7.0	/	/
O=C(NNc1ccccn1)C(=O)NNS(=O)(=O)c1ccc(Cl)cc1	0.0	-3.1	98.5*	0.4	-4.6	44.0
CCOC(=O)COc1cccc2c(=O)n(CC(=O)N3CCCc4ccccc43)ccc12	0.2	-2.3	97.2*	-0.1	-1.4	2.0
C[C@H](O)[C@@H]1C(=O)N2CCc3c([nH]c4cccc(-c5ccccc5)c34)[C@@H]2C[C@@H]1N(C)C(=O)NC1CCCCC1	/	/	/	10.7	/	/
C=CCn1c(=S)[nH]c2scc(-c3ccc(C)o3)c2c1=O	-0.4	1.3	98.5*	18.5	4.4	-96.0
Cc1cccc(NC(=O)CSCc2cc(=O)n3nc(C4CC4)sc3n2)c1	0.4	-2.6	98.3*	2.0	-6.1	-0.7
CCc1nnc(NC(=O)c2c(-c3ccccc3)noc2C)s1	-0.1	-3.1	12.3	-0.4	-11.7	49.4
COc1cc(/C=N/Nc2nc(=O)[nH]nc2C)cc(OC)c1O	-0.1	1.8	93.2*	9.6	5.2	-0.8
CCN(CC)c1ccc(/C=N/N2CCN(c3ccccc3OC)CC2)cc1	-0.1	-3.1	99.0*	-6.7	-5.7	19.0
SMILES	aDG glyco act	APOBEC3A inh	ALR inh	rCAG RNA binder	A3G deaminase	PHOSPHO1 block
COc1ccc(-c2nc(CS(=O)(=O)CC(=O)NCCCN3CCOCC3)c(C)o2)cc1	0.1	-2.4	-1.4	-3.2	-0.3	-9.1
O=C1CC(O)(C(F)(F)F)Oc2c1ccc1ccccc21 (configuration not stated)	-0.1	-0.4	-12.9	8.2	-4.9	-8.3
O=C1Nc2ccccc2C1=Nc1ccccc1-c1ccccc1	0.8	/	/	2.0	/	/
CC1CC(C)CN(C(=O)CSCC(=O)Nc2nc(-c3cccs3)cs2)C1 (configuration not stated)	1.7	-5.4	98.6*	9.1	-8.7	-6.0
Oc1ccc(Cl)cc1C1=NCCNC(C(F)(F)C(F)F)=C1	-0.1	0.2	98.6*	-1.8	-1.9	-0.4
CCN(CC)C(=O)CC[C@H]1CC[C@]2(CCCN(Cc3ccccc3)C2)O1	/	/	/	-2.0	/	/
Cc1ccc(CSc2nnc(-c3cc(-c4ccc(C)cc4)n[nH]3)n2N)cc1	/	/	/	6.6	/	/
